# Mtb hypoxia rep – Mtb hypoxia fluorescent reporter inhibition; M. tuberculosis hypoxia-regulated fluorescent reporter, fluorescence; fluorescence inhibition, % (concentration not given with the values); 300,000 tested, 0.1% active; in the data active = fluorescence inhibition mostly above about 23%, no sharp cut-off; inactive = mostly below about 17%
# PriA SSB inh – blocks PriA binding to SSB C-terminal tail. 430,000 tested, 0.6% active. AlphaScreen SSBct-PriA binding, biotinylated peptide. inhibition, % at 33 µM; in the data active = inhibition mostly above about 37%, no sharp cut-off; inactive = mostly below about 20%;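 also: plate controls were negative control peptide for no effect and reference peptide for full effect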
# Sa ugtP lethal – compounds lethal to S. aureus RN4220 ugtP deletion mutant; growth inhibition, % (test concentration not listed); 330,000 tested, 0.54% active; AID 1259309; OD600 growth, 16 h; in the data active = growth inhibition above about 68%;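 also: plate controls were untreated wells for no effect and antibiotic for full effect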
# Sa RN4220 lethal – kills Staphylococcus aureus RN4220. S. aureus RN4220 growth, OD600, 16 h. inhibition, % (no concentration beside the values). 330,000 tested, 0.33% active; in the data active = inhibition above about 85%;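 also: plate controls were untreated cells for no effect and reference antibiotic for full effect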
# CCHFV vOTU inh – CCHFV vOTU protease inhibition; Pep-AMC fluorescence; inhibition, % at 11.5 µM; 370,000 tested, 0.55% active; AID 651958; in the data active = inhibition above about 30%; also: 0% = vehicle wells with enzyme and 100% = no enzyme wells
# Starred values were filed as active, the others as inactive; / = no result given. An excerpt weighted towards active compounds, which were near 1.4% of everything screened.
SMILES,Mtb hypoxia rep,PriA SSB inh,Sa ugtP lethal,Sa RN4220 lethal,CCHFV vOTU inh
Cc1ccccc1-n1ncc2c([N+](=O)[O-])cc([N+](=O)[O-])cc21,/,64*,/,/,-8
CSc1ncccc1C(=O)OCC(=O)c1ccc[nH]1,22*,6,1,1,-2
COc1ccc(COC(=O)Oc2ccc(CNC(C)=O)cc2OC)c([N+](=O)[O-])c1,1,-5,1,6,-1
O=C(O)c1cc(-c2ccc(-c3c(-c4ccc5c(c4)OCO5)noc3-c3ccsc3)cc2)nc2ccccc12,0,-13,94*,96*,-5
CCn1cc(C(=O)O)c(=O)c2cnc(N3CCN(C(=S)NC(=O)c4ccccc4Cl)CC3)nc21,-7,-30,94*,99*,/
COc1ccc(-c2cnc(SCC(=O)Nc3nc(C)cs3)n2Cc2ccco2)cc1,/,30*,/,/,/
COc1ccc(Cl)cc1C(=O)NCCCn1nc(-c2ccc(F)cc2)ccc1=O,/,-5,/,/,/
CN(C)C1C(=O)C(C(N)=O)=C(O)[C@@]2(O)C(=O)C3=C(O)c4c(O)cccc4[C@@](C)(O)C3C(O)C12 (some centres undefined),/,/,99*,100*,/
CSc1nncn1N=Cc1ccccc1F,6,2,-3,3,/
COC(=O)C1N2C(=O)C(NC(=O)COc3ccccc3)C2SC1(C)C (centres undefined),19,/,101*,101*,/
O=C(Nc1ccccc1C(=O)Nc1nnc(C(F)(F)F)s1)c1ccccc1Cl,/,-5,90*,88*,12
CCC1OC(=O)C(C)C(OC2C[C@@](C)(OC)C(O)C(C)O2)C(C)C(OC2OC(C)CC(N(C)C)C2O)[C@](C)(O)CC(C)C(=NOCOCCOC)C(C)C(O)[C@]1(C)O (some centres undefined),/,/,100*,100*,/
O=C(Nc1ccc2c(c1)OCO2)c1ccc(=O)n(Cc2cccc(F)c2)n1,/,17*,/,/,/
COc1ccc(Cl)cc1-c1cc(C(=O)NCc2cc(C(F)(F)F)cc(C(F)(F)F)c2)[nH]n1,/,/,/,/,5
Cc1cccc(-n2c3nc(=O)[nH]c(=O)c-3cc3cc([N+](=O)[O-])ccc32)c1,-2,13,8,10,21
CCOC(=O)Nc1ccc2c(c1)CN(C(C)=O)CC2,/,4,/,/,/
Clc1ccc2c(NN=Cc3ccc(Br)cc3)ccnc2c1,7,-8,101*,101*,/
CC(=O)NN=Cc1ccccc1OCCOc1cccc(C)c1,-3,-34,3,18,/
COc1ccc(S(=O)(=O)NC[C@H](OC)c2ccc(C)s2)cc1Cl,/,-3,/,/,/
O=[N+]([O-])c1cccnc1Sc1ccc(Br)cc1,11,48*,14,1,8
CCOc1ccccc1C(=O)NCC[C@H](O)c1ccccc1,/,43*,/,/,/
O=C(NNC(=O)c1ccccc1[N+](=O)[O-])c1ccccn1,-9,-16,-5,8,5
O=C(NCc1ccccc1)N1CCn2cccc2C1c1cccs1 (centres undefined),/,15,/,/,/
CC(C)(C)OC(=O)N1CCC(c2cc(-c3cccs3)n[nH]2)CC1,-2,-4,3,-7,16
N#Cc1nc(-c2ccco2)oc1N1CCc2ccccc2C1,7,43*,-11,10,-13
SMILES,Mtb hypoxia rep,PriA SSB inh,Sa ugtP lethal,Sa RN4220 lethal,CCHFV vOTU inh
CC(C)(C)c1ccc(CNc2cc(N3CCOCC3)ccc2[N+](=O)[O-])cc1,14,25,92*,-4,17
COC(=O)c1ccc(C(=O)Nc2ccccc2Cc2nc(-c3cccnc3)no2)cc1,/,9,/,/,/
COc1cc2c(c(OC)c1)C(c1cccc(OC)c1OC)CC(=O)N2 (centres undefined),5,115*,-2,2,0
CCn1c(=O)c(C(=O)CN2c3ccccc3CC2C)c(N)n(Cc2ccccc2)c1=O (centres undefined),9,39*,-5,-5,-11
Cc1ccc(-c2nc3cccnc3s2)cc1NS(=O)(=O)c1ccc2c(c1)CCCC2,11,-15,75,5,-8
Cn1nnnc1SCC1=C(C(=O)O)N2C(=O)C(NC(=O)Cn3nc(C(F)F)cc3C3CC3)C2SC1 (centres undefined),/,-5,101*,100*,6
COc1ccc(S(=O)(=O)C2CN(C(=O)NCc3cccs3)C2)cc1,/,8,/,/,/
O=C(Nc1ccc(Cl)c(Cl)c1)ON=Cc1ccncc1,5,-12,101*,100*,/
COc1ccc(C=NNC(=O)c2cc[n+]([O-])cc2)cc1O,-6,-1,1,4,/
O=C(c1ccccc1)N1CCN(c2ccc(NCc3ccc4c(c3)OCO4)cc2)CC1,-12,46*,2,17,-3
COc1ccc(C=c2sc3n(c2=O)C(c2ccccc2OC)C2=C(N=3)c3ccccc3CC2)cc1O (centres undefined),-7,7,0,-4,/
C=CCn1c(=NC(=O)c2ccccc2F)sc2cc3c(cc21)OCCO3,/,-88,/,/,/
C#CC[N+]1(CC#Cc2ccccc2)CCCC1,3,6,-3,4,-5
O=C(Nc1nc(-c2csc(NC(=O)c3ccc(Cl)s3)n2)cs1)c1ccc(Cl)s1,/,-17,/,/,/
COc1ccccc1/C=C1\SC(=S)N(NS(=O)(=O)c2ccccc2)C1=O,10,-2,70,88*,1

# Screens from PubChem.
